Assay outcomes as filed in PubChem.
VP16 counter: counter-screen for ROR gamma inhibitors: Gal4-VP16 reporter; Potency, µM (series often up to 53.6 µM), without a hit: top-dose activity, negative = inhibition, actives largely listed as inhibitors; hit rate 3.5% among 310,000; Drosophila S2 Gal4-VP16 UAS-luciferase, luminescence, 20 h;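 note: Gal4-VP16 expression switched on by copper sulfate through the metallothionein promoter; % is set by controls: 0 for no effect and ±100 for the full control effect; nearly all actives have a fitted effect of over 50% in size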
GLP1R inv ag: GLP-1 receptor (human) inverse agonism | Potency, µM (top dose mostly 38.3 µM), inactives show top-dose activity change, negative = inhibition, hits mostly inhibitors | P43220 | HEK293 GLP-1R CRE-luciferase, luminescence, 24 h; GLP-1R form is constitutively active | hit rate 1.6% among 410,000; note: % is set by controls: 0 for no effect and ±100 for the full control effect; nearly all actives have a fitted effect of over 55% in size
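Inverse agonism was detected as reduced cAMP-driven luciferase luminescence after 24 h compound treatment. The cells were HEK293 clones expressing constitutively active human GLP-1R with the reporter. Reporter-only and GPR119 cell lines served as counterscreen controls.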
GLP1R cytotox: cytotoxic in the GLP-1 receptor inverse agonist counter-screen | HEK293 cAMP-luciferase reporter cells, luminescence, 24 h | Potency, µM (doses to about 38.3 µM), for the others: at the top dose activity change, negative = inhibition, actives largely listed as inhibitors | hit rate 0.13% among 410,000 | AID 624418;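 note: loss of luciferase light is scored as toxicity; % is set by controls: 0 for no effect and ±100 for the full control effect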
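To flag toxic compounds, the library was rerun on cells for 24 hr at 37 deg C and 5% CO2. Viability-linked luminescence was captured 12 min after adding luciferase detection reagent.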
GLP-1R agonist: activates the human GLP-1 receptor | P43220 | hit rate 0.007% among 380,000 | Potency, µM (series often up to 45.6 µM), for inactives: top-dose activation, hits mostly activators | HEK293 GLP-1R CRE-luciferase, luminescence, 4-6 h; cells express a hypersensitive GLP-1R form; note: % of control where 0% means no effect
RORgamma inh: ROR gamma (mouse) transcription inhibition; AID 2551; Potency, µM (top dose mostly 53.6 µM), without a hit: at the top dose activity change, negative = inhibition, usual class: inhibitors; hit rate 5.4% among 310,000; P51450; Drosophila S2 Gal4-RORgamma UAS-luciferase reporter, 20 h; note: % is set by controls: 0 for no effect and ±100 for the full control effect; nearly all actives have a fitted effect of over 60% in size
Target sequence (P51450 whole entry, looked up, the tested form may be a part): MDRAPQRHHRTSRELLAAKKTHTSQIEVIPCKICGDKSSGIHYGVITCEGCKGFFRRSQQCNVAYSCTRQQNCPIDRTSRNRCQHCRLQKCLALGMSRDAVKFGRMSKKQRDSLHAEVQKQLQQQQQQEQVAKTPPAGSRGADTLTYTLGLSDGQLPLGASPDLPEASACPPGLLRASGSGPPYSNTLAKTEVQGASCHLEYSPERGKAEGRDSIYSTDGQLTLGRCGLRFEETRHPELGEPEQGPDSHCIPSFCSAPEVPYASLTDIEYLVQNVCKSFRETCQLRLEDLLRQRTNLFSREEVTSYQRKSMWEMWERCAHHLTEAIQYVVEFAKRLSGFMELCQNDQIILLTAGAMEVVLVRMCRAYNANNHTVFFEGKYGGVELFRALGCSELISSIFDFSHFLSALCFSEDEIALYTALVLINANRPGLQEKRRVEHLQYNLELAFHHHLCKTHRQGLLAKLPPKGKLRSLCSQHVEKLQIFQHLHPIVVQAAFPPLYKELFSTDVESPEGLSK
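Compounds are pin-transferred onto Drosophila Schneider cells expressing a copper-inducible Gal4–ROR gamma transactivation domain fusion. After 1 hr, copper sulfate is added to 700 uM final; luciferase is read 20 hr later.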
* marks the source's active call; other numbers are inactive results; ? = inconclusive; / = not tested or not shown; ! = a repeat was not active; [ ] = remark or other dose. Most compounds without a hit are left out; they make up all but 5.9% or so of the library. Calls come from the whole dose curve; as a rule, active = well fitted curve in the direction sought with a large enough effect; inconclusive = small, poorly fitted or top-dose-only effect, or another doubt; inactive = no such curve, though single readings can be large; an effect the other way counts as inactive or inconclusive. Potency is the fitted concentration of half-maximal effect.

SMILES	VP16 counter	GLP1R inv ag	GLP1R cytotox	GLP-1R agonist	RORgamma inh
CCn1c(=O)c2cc(C(=O)Nc3cc(C)c(Cl)cc3OC)sc2c2ccccc21	/	6%	0%	0%	/
CNS(=O)(=O)c1cccc(C(=O)OCC(=O)Nc2ccc(-c3nc4ccc(C)cc4s3)cc2)c1	?	7%	-4%	8%	0.22µM*
CCCC(=NCCc1c(C)[nH]c2ccccc12)C1=C(O)CC(c2ccccc2)CC1=O (stereo not given)	-14%	2.5µM*	?	6%	33%
Cc1ccc(CNC(=O)CS(=O)(=O)c2cccc3nsnc23)cc1	/	-14%	-4%	-7%	/
COc1ccc(NC(=S)Nc2ncccc2C)cc1OC	?	13%[7.66 µM]	-8%[7.66 µM]	16%	6.3µM*
COc1ccccc1C(c1nnnn1CCc1ccccc1)N1CCCCCC1 (stereo not given)	1%	11µM*	-18%	3%	-9%
N#Cc1c(-c2cccs2)cc(-c2cccs2)[nH]c1=O	-10%	4%	?	2%	-37%
Clc1ccc2[nH]c3c(NCCN4CCOCC4)ncnc3c2c1	/	2%	25%	7%	26%[0.365 µM]
O=C(NC(=S)NC1CCN(Cc2ccccc2)CC1)c1ccc(F)cc1	11µM*	?	?	18%	7.1µM*
COc1cc(OC)cc(C(=O)NCC(=O)OCC(=O)/C=C2/N(C)c3ccccc3C2(C)C)c1	18µM*	-21%	-2%	10%	-12%
Brc1ccc(-c2ccc(/C=N/Nc3nc(N4CCOCC4)nc(N4CCOCC4)n3)o2)cc1	2%	8%	4%	14%	-1%
O=C(Nc1nc2ccccc2[nH]1)c1cccc(S(=O)(=O)N2CCOCC2)c1	?	-6%	-10%	14%	8.9µM*
O=C(c1ccco1)N(CCC(c1ccccc1)c1ccco1)Cc1ccc(F)cc1 (stereo not given)	-10%	0%	8%	?	?
NCC(=O)N[C@@H](CCCN=C(N)N)C(=O)NCC(=O)N[C@@H](CC(=O)O)C(=O)N[C@@H](CO)C(=O)N1CCC[C@H]1C(=O)O	3%	/	/	/	3%
CCc1ccc(NCc2cc3ccc(OC)cc3n(CC(=O)Nc3cccc(Cl)c3C)c2=O)cc1	/	8%	3%	2%	/
CCOc1cc(N2CCOCC2)c(OCC)cc1NC(=O)Cc1ccccc1OC	22µM*	-11%	-20%	15%	-53%
Cc1ccc(NC(=O)CN(C)Cc2nc3ccccc3c(=O)[nH]2)c(Br)c1	?	5%	-3%	7%	11µM*
COc1cccc(NC(=O)C2CC(=O)N/C(=N/NC(=O)c3ccc(C)cc3)S2)c1 (stereo not given)	11µM*	-6%	-1%	0%	6.3µM*
COc1ccccc1C(=O)N/C(=N/c1nc(C)cc(C)n1)Nc1ccccc1	?	26%	-4%	27%	10µM*
CCOC(=O)CCN1C(=O)[C@H]2[C@H]3[C@H](O)[C@H](O)C/C(=N/NC(=O)OCc4ccc(OC)cc4)[C@@H]3CC[C@@H]2C1=O	-11%[10 µM]	/	/	/	-2%[10 µM]
CC1CCN(S(=O)(=O)c2ccc3c(c2)N(CC(=O)N2CCN(c4ccccc4)CC2)C(=O)CO3)CC1	/	-12%	2%	-5%	/
Cc1ccccc1C(=O)Oc1ccc(Br)cc1C(=S)N1CCCC1	?	?	1%	-1%	11µM*
CC(C)C1=CC2=CC[C@@H]3[C@](C)(CCC[C@@]3(C)C(=O)O)[C@H]2CC1	-5%	/	/	-2%	-7%[10 µM]
O=c1[nH]cnc2c1C1(CCCC1)Cc1ccccc1-2	-9%	?	11%	0%	-2%
CCOc1ccc(NC(=O)CN(C)C(=O)CCCOc2ccc(Br)cc2)cc1OCC	/	10µM*	3%	8%	/
SMILES	VP16 counter	GLP1R inv ag	GLP1R cytotox	GLP-1R agonist	RORgamma inh
CC1CCc2nc3ccccc3c(C(=O)OCC(=O)N3CCc4ccccc43)c2C1 (stereo not given)	10%	10%	-10%	-4%	7%
O=C(Nc1nccs1)c1ccc2ccccc2c1	6.3µM*	-24%	8%	-4%	7.9µM*
COc1ccc(NC(=O)C2CCC(CNS(=O)(=O)c3ccc(Br)s3)CC2)cc1OC (stereo not given)	/	1%	4%	/	/
Cn1nc(CC(=O)Nc2ccc3c(c2)OCCO3)c2ccccc2c1=O	7.9µM*	2%	-2%	10%	-34%
O=S(=O)(c1ccccc1)N1CCC2(CCCN(Cc3cc(C(F)(F)F)cc(C(F)(F)F)c3)C2)CC1	12%	/	/	/	-3%
CCc1ccc(-n2c(Cc3ccccc3)nnc2SCc2nc(-c3cccs3)no2)cc1	/	?	-5%	/	/
Cc1cc(=O)c2c(O)c3c(O)cc(=O)c4c3c3c(cc(O)c1c23)C(C)(C)C=4O	4µM*	/	/	-1%	7.1µM*!
